Test results taken from the supplement of paper PMC13380429.

Each compound was assayed on Vero E6 infected with SARS-CoV-2 (assay: morphology score (similarity to uninfected cells); higher = more like uninfected cells). Conditions: 24 h.

SMILES | morphology score
N#CC(C#N)=Cc1ccc(O)c(O)c1 [tyrphostin-AG-18] (10 µM) | 0.204
O=C(Nc1ccncc1)C(=O)c1cn(Cc2ccc(Cl)cc2)c2ccccc12 [indibulin] (0.833333 µM) | -0.246
CC(CN1c2ccccc2Sc2ccccc21)N(C)C (stereo not given) [promethazine] (10 µM) | 0.528
CCC(N)C(O)c1ccc(O)c(O)c1 (stereo not given) [ethylnorepinephrine] (10 µM) | -0.108
CC(Cc1ccccc1)NCCC(c1ccccc1)c1ccccc1 (stereo not given) [prenylamine] (10 µM) | 0.878
C=C1/C(=C\C=C2/CCC[C@]3(C)[C@@H]([C@H](C)/C=C/[C@@H](O)C4CC4)CC[C@@H]23)C[C@@H](O)C[C@@H]1O [calcipotriol] (10 µM) | -0.273
COc1cccc(Nc2ncnn3ccc(CN4CC[C@@H](N)[C@H](O)C4)c23)c1 (0.833333 µM) | -0.24
CCC(=O)c1ccc(OCC(O)CN2CCN(c3ccccc3)CC2)cc1 (stereo not given) [centpropazine] (10 µM) | 0.0954
C[C@H](N[C@@H](CCc1ccccc1)C(=O)O)C(=O)N1CCC[C@H]1C(=O)O [enalaprilat] (10 µM) | -0.0398
O=C(O[C@@H]1Cc2c(O)cc(O)cc2O[C@@H]1c1cc(O)c(O)c(O)c1)c1cc(O)c(O)c(O)c1 [epigallocatechin-gallate-(-)] (10 µM) | 0.156
Cc1nc2cnc3ccc(C#Cc4cccnc4)cc3c2n1-c1ccc(C(C)(C)C#N)cc1 (10 µM) | 0.114
CC(C)C(=O)c1c(C(C)C)nn2ccccc12 [ibudilast] (10 µM) | 0.0924
CCOc1nc2c(N)ncnc2n1CC (10 µM) | 0.236
N[C@@]1(C(=O)O)CC[C@H]2[C@H](C(=O)O)[C@H]21 [eglumetad] (10 µM) | -0.0541
O=C(Cc1ccccc1)Nc1nc2ccc(Cl)cc2c2nc(-c3ccco3)nn12 (10 µM) | -0.00361
COC(=O)/C=C/C(=O)N[C@@H]1CC[C@@]2(O)[C@H]3Cc4ccc(O)c5c4[C@@]2(CCN3CC2CC2)[C@H]1O5 [beta-funaltrexamine] (10 µM) | 0.0225
O=S1(=O)OC(c2ccc(O)cc2)(c2ccc(O)cc2)c2ccccc21 [phenolsulfonphthalein] (10 µM) | 0.1
O=c1ccc2ccc(OCCCCN3CCN(c4cccc5sccc45)CC3)cc2[nH]1 [brexpiprazole] (10 µM) | 0.0142
NC1CCN(c2cccc(Cl)n2)CC1 (10 µM) | -0.122
CC(C)n1c(/C=C/[C@@H](O)C[C@@H](O)CC(=O)O)c(-c2ccc(F)cc2)c2ccccc21 [fluvastatin] (0.833333 µM) | -0.082

SMILES | morphology score
OCCOc1ccc(/C(=C(/CCCl)c2ccccc2)c2ccccc2)cc1 [ospemifene] (10 µM) | 0.19
C[C@@H]1COCCN1c1cc(=O)n2c(n1)N(Cc1cncc(Cl)c1)[C@H](C(F)(F)F)CC2 (0.833333 µM) | 0.55
Nc1ncnc2c1ncn2[C@@H]1O[C@H](CO)[C@@H](O)[C@H]1O [adenosine] (10 µM) | 0.0109
O=C(O)CNC(=O)c1c(O)c2ccccc2n(Cc2ccccc2)c1=O (10 µM) | -0.000636
CCC1(CC)C(=O)C=CNC1=O [pyrithyldione] (10 µM) | -0.0471
CCOC(=O)c1ncn2c1CN(C)C(=O)c1cc(N=[N+]=[N-])ccc1-2 (10 µM) | 0.00535
CC(C)(C)c1nc(-c2cccc(NS(=O)(=O)c3c(F)cccc3F)c2F)c(-c2ccnc(N)n2)s1 [dabrafenib] (10 µM) | 0.245
CN1C(=O)CC(c2ccccc2)C1=O (stereo not given) [phensuximide] (10 µM) | 0.0814
CCCn1c(=O)c2[nH]c(-c3cnn(Cc4cccc(C(F)(F)F)c4)c3)nc2n(CC)c1=O (10 µM) | 0.163
Oc1ccc2c(c1)CC[C@H](c1ccccc1)[C@@H]2c1ccc(OCCN2CCCC2)cc1 [lasofoxifene] (0.833333 µM) | 0.106
CO[C@H]1/C=C\C=C(/C)C(=O)NC2=CC(=O)C(NCCN(C)C)=C(C[C@@H](C)C[C@H](OC)[C@H](O)[C@@H](C)/C=C(\C)[C@@H]1OC(N)=O)C2=O [alvespimycin] (10 µM) | 0.255
c1ccc2cc(C3=NCCN3)ncc2c1 (10 µM) | 0.119
Nc1ncnc2c1c(-c1cnc3[nH]ccc3c1)nn2C1CCCC1 (10 µM) | -0.0498
Cc1ccccc1N1CCN(CCc2nnc3n2CCCC3)CC1 [dapiprazole] (10 µM) | 0.109
NCC1CC(=O)N(Cc2ccccc2)C1 (stereo not given) [nebracetam] (10 µM) | 0.0779
CC1/C=C/C=C/C=C/C=C/C=C/C=C/C=C/C(OC2O[C@H](C)[C@@H](O)[C@H](N)[C@@H]2O)CC(O)C(C(=O)O)C(O)CC(=O)CC(O)CC(O)CC(O)CC(=O)CCCC(=O)CC(=O)OC1C(C)CC(C)C(O)CC(=O)c1ccc(N)cc1 (stereo not given in full) [candicidin] (0.833333 µM) | 0.198
CC1(CN2CCC(n3c(=O)[nH]c4ccccc43)CC2)OCc2ccccc2-n2cccc21 (stereo not given) [zaldaride] (10 µM) | -0.152
CN(C)C(=N)NC(=N)N [metformin] (10 µM) | -0.00931
COC(=O)C1=C(C)NC(C)=C(C(=O)O[C@H]2CCN(Cc3ccccc3)C2)[C@H]1c1cccc([N+](=O)[O-])c1 [barnidipine] (10 µM) | -0.0592
O.O=[Si]=O.O=[Si]=O.O=[Si]=O.O=[Si]=O.[O]=[Mg].[O]=[Mg].[O]=[Mg] (10 µM) | 0.0643
